From PubChem BioAssay
Marburg entry inh – qHTS for inhibitors of binding or entry into cells for Marburg Virus; Potency, µM (titrated, usually from 37.8 µM), for inactives: at the highest dose activity change, negative = inhibition, hits mostly inhibitors; Marburg virus pseudotyped entry inhibition, cell reporter; 300,000 compounds, 1.8% hits; calls by dose curve; tested in HEK293 cells; further: potency means the concentration at half of the fitted maximal effect
HCV inhibitor – qHTS Assay for Inhibitors of Hepatitis C Virus (HCV). Huh7.5.1 HCVcc-Cre infection, luciferase reporter, 44 h. 340,000 compounds, 3.4% hits. Potency, µM (top dose mostly 41.8 µM), for the others: at the highest dose activity change, negative = inhibition, usual class: inhibitors; active means well fitted inhibition curve with a large enough effect; inconclusive means small, poorly fitted or top-dose-only effect, or another doubt; inactive means no such curve, though single readings can be large or run the other way; further: potency means the concentration at half of the fitted maximal effect
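1,000 cells/well; 4 h culture; + compound; + HCVcc-Cre (~0.5 moi); 44 h; luciferase substrate, RT 15 min; read 15 sec.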
Lassa entry inh – qHTS for Inhibitors of binding or entry into cells for Lassa Virus. Lassa virus pseudotype entry inhibition, cell reporter. Potency, µM (doses to about 37.9 µM), for inactives: at the highest dose activity change, negative = inhibition, hits mostly inhibitors. 300,000 compounds, 1.2% hits. AID 540256, 2011; calls by dose curve; tested in HEK293 cells; further: potency means the concentration at half of the fitted maximal effect; nearly all actives have a fitted effect of over 50% in size
HCMV inh – qHTS Assay for inhibitors of the human cytomegalovirus (HCMV) | HFF cells, HCMV-luciferase reporter, 72 h; hits give low values | activity change, negative = inhibition, % at 57.5 µM | 410,000 compounds, 4.5% hits | AID 1259415, 2018; in the data active means activity change below about -60%; inconclusive means no clear call, values can overlap the other calls; inactive means above about -39%
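Inhibition of viral replication was scored as loss of reporter luminescence in HFFs infected with HCMV-luciferase (MOI 1 PFU/cell) for 72 h; compounds tested at 2 doses, normalized to buffer and Salinomycin controls.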
FMDV inh – High Throughput Screening for Foot and Mouth Disease Virus Antivirals | AID 1159524, 2015 | 410,000 compounds, 1.2% hits | Potency, µM (doses to about 57.9 µM), for inactives: at the highest dose activity change, negative = inhibition, actives largely listed as inhibitors | FMDV antiviral cell-based qHTS; calls by dose curve; tested in HEK293T cells; further: read-out not given here; potency means the concentration at half of the fitted maximal effect; nearly all actives have a fitted effect of over 45% in size
Numbers without * were called inactive; ? = inconclusive; . = no result shown; [ ] = dose if it differs, or a comment. Hits are enriched below; roughly 7.9% of the tested compounds scored in any of these assays. On the % scale 0 is the no-effect control and ±100 the full control effect.

SMILES	Marburg entry inh	HCV inhibitor	Lassa entry inh	HCMV inh	FMDV inh
CCn1c(SCc2ccc(C(=O)Nc3cc(C)cc(C)c3)cc2)nnc1-c1ccncc1	?	11.2µM*	-22.7%	-61.5*	17.8µM*
C=CCn1c(/N=C/c2ccc(OC)cc2)nc2ccccc21	.	11.9%	.	.	21.8%
CCN(C(=O)c1nn(-c2ccc(OC)c(Cl)c2)c(=O)c2c1c1ccccc1n2C)c1cccc(C(F)(F)F)c1	-0.1%[46.1 µM]	.	?	-1.9	0.0%
Cc1cc(C(=O)N/N=C/c2c(C)nn(-c3ccccc3)c2C)n[nH]1	4.9%[46.1 µM]	-9.5%	-17.4%[46.1 µM]	13.0	6.8%
CC(C)N1CCN(c2ccc(OCC3COC(Cn4cncn4)(c4ccc(Cl)cc4Cl)O3)cc2)CC1 (stereo not given)	?	?	-26.3%	-16.0	-27.3%
COc1cc(C(=O)NNC(=O)COc2cccc(F)c2)ccc1OCC(=O)N1CCOCC1	.	-6.3%	.	-69.6*	-23.4%
CN1CCc2nc(SCc3ccccc3Br)c(C#N)cc2C1	-7.9%	7.94µM*	-12.9%	-20.2	-2.3%
COc1ccccc1N1CCN(CCCCNS(=O)(=O)c2cccc3c(N(C)C)cccc23)CC1	7.08µM*	.	14.6µM*	.	.
CNS(=O)(=O)c1cnccc1N1CCN(c2cccc(Cl)c2)CC1	0.5%	-6.1%	4.7%	-15.0	-28.7%
COc1ccccc1N1CCN(CCCCN2C(=O)c3ccccc3C2=O)CC1	?	?	?	-102.0*	-14.6%
CCCC12CN3CC(C)(CN(C1)C3c1cn(CC)c3ccccc13)C2=O (stereo not given)	1.0%[46.1 µM]	.	-10.6%[46.1 µM]	10.0	-20.1%
O=C(Cc1c(F)cccc1Cl)N/N=C/c1cccs1	19.4%[46.1 µM]	5.4%[8.37 µM]	4.5%[46.1 µM]	-74.8*	45.6%
COCCn1c(SCC(=O)c2c(-c3ccccc3)n(C)c3ccccc23)nnc1-c1ccncc1	?	?	-4.6%	-35.7	-8.7%
Cc1ccc(-c2cc(C(F)F)n3ncc(C(=O)Nc4c(C)nn(Cc5ccccc5Cl)c4C)c3n2)cc1	-5.7%	?	1.8%	-95.4*	?
CC(C)CCn1c(N)c(C(=O)OCC2CCCO2)c2nc3ccccc3nc21 (stereo not given)	?	12.6µM*	?	-23.9	-15.7%
COc1nc2ccccc2c(=O)n1-c1ccc(Cl)cc1	10.4%	3.4%	?	-61.4*	-7.3%
CCCCCCCCC(=O)NCc1ccc(O)c(OC)c1	-0.8%	-7.2%	.	-10.0	?
CC(C)N1CCN(c2ccc(OC[C@H]3CO[C@](Cn4cncn4)(c4ccc(Cl)cc4Cl)O3)cc2)CC1	.	?	.	-98.7*	-22.2%
Cc1ncc2c(c1CNC(=O)CN1CCCC1)CCN(C(=O)c1ccc(F)cc1F)C2	.	.	.	.	0.7%
O=C(CCc1nc(-c2cccs2)no1)NCc1ccc(F)cc1Cl	.	-3.3%	.	-62.9*	-3.6%
O=c1oc2ccc(Br)cc2cc1S(=O)(=O)c1ccc(F)cc1	-5.9%	?	-19.5%	.	28.2µM*
c1ccc(-c2nnc(NC3=NCCC3)o2)cc1	?	27.5%	7.08µM*	23.3	-35.0%
COc1cc(OC)cc(-c2c(-c3cccs3)c3cc(-c4cnc(OC)nc4)ccc3n2C)c1	.	?	.	-78.5*	?
CCOC(=O)c1c(C)nc2sc(C(N)=O)c(N)c2c1-c1ccccc1	-14.7%	-21.2%	-17.2%	-62.0*	-20.2%
COc1ccc(C(=O)OC2CC3CC[C@H](C2)N3C(C)=O)cc1OC (stereo not given in full)	.	.	.	.	-13.4%
SMILES	Marburg entry inh	HCV inhibitor	Lassa entry inh	HCMV inh	FMDV inh
O=C(CN1CCOCC1)Nc1nc(-c2ccc(Cl)cc2)cs1	?	22.4µM*	7.08µM*	-26.3	?
CCOC(=O)c1c(Oc2ccc(C(=O)OC)cc2)nnc(-c2ccccc2)c1-c1ccccc1	?	.	?	-9.4	?
O=c1c2c3c(sc2nc(NCCOCCO)n1Cc1ccco1)CCCCC3	.	-9.2%	.	89.8	0.5%
Cc1nonc1CN(C)C(=O)C1CC12CCN(C(=O)/C=C/c1cccc(Cl)c1)CC2 (stereo not given)	.	.	.	.	-14.9%
COc1cccc(N(Cc2nnc3n2CCCCC3)C(=O)Nc2cccc(Cl)c2)c1	.	.	1.1%[46.1 µM]	8.8	5.2%
CC(=O)N1CCN(c2ccc(OCC3CO[C@@](Cn4ccnc4)(c4ccc(Cl)cc4Cl)O3)cc2)CC1 (stereo not given in full)	.	.	.	.	25.1µM*
COc1ccc(-c2nc3c(n2O)CCc2c-3no[n+]2[O-])cc1	.	11.4%	.	-68.3*	-2.8%
COC(=O)c1ccc(CSc2nnc3c(n2)[nH]c2ccccc23)cc1	7.9%[46.1 µM]	6.8%	-1.5%	?	-11.9%
CCOc1cc(C=O)c(Br)cc1OC1CCCC1	0.4%	-26.1%	?	-62.0*	-29.8%
CCc1ccc2nc(N(CCCN(C)C)C(=O)c3ccc(C(=O)c4ccccc4)cc3)sc2c1	?	-23.2%	?	-98.4*	-22.4%
COC1C(C)OC(OC2CC(C)(O)Cc3cc4c(c(O)c32)C(=O)c2c(O)cc3c(c2C4=O)OC2OC3(C)C(O)C(N(C)C)C2O)C(OC)C1(C)OC (stereo not given)	?	3.98µM*	?	-97.9*	-8.9%
O=C(CSc1nnc(COc2ccc(Cl)cc2)o1)N1c2ccccc2CCc2ccccc21	?	10µM*	?	-15.6	0.0%
COc1ccc(-n2c(=O)c3c4c(sc3n(Cc3cc(C)ccc3C)c2=O)CN(C(C)=O)CC4)c(OC)c1	?	.	.	-26.7	-10.3%
COc1cc(F)ccc1-c1cc(C(=O)Nc2ccc(C)c(NS(C)(=O)=O)c2)[nH]n1	.	.	.	-38.5	25.1µM*
COc1ccc(NC(=O)N(Cc2nnc3n2CCCCC3)c2ccc(OC)c(Cl)c2)cc1	.	.	?	-11.6	-12.9%
O=C(N/N=C/c1cn(-c2ccccc2)nc1-c1cc2ccccc2o1)c1ccccc1Br	10µM*	?	?	-2.8	0.0%
CCOC(=O)CSC1=C(C#N)[C@H](c2ccc3c(c2)OCO3)CC(=O)N1	15.8µM*	.	.	.	.
COCCn1c(SCCCC(=O)c2ccc(Br)cc2)nnc1-c1ccncc1	?	7.94µM*	?	-70.8*	?
COc1cccc(N2CC(NC(=O)c3ccc(S(=O)(=O)N4CCCCC4)cc3)CC2=O)c1 (stereo not given)	.	.	-0.1%[46.1 µM]	-11.7	-27.4%
COc1ccc(NS(=O)(=O)c2ccc3c(c2)n(C)c(=O)c(=O)n3C)cc1Cl	?	.	13.2%[46.1 µM]	-5.8	41.3%
Cc1nn(-c2ccccc2)c(C)c1/C=N/NC(=O)c1cc(C23CC4CC(CC(C4)C2)C3)[nH]n1	?	10µM*	?	1.6	?
CCCCn1c(SCC(=O)c2ccc3c(c2)OCCO3)nnc1-c1ccoc1C	11.2µM*	3.0%	-28.5%	14.8	-18.4%
COn1c(-c2ccccc2)nc2c1CCc1c-2no[n+]1[O-]	26.9%	3.0%	13.9%	-80.1*	-0.3%
CC(=O)c1ccc(F)c(-c2cc(C)cc3c2OC(CNC(=O)c2ccnn2C)C3)c1 (stereo not given)	.	.	.	.	-9.9%
CC(C)COc1ccc(CN=C(N)N=C(N)N)cc1Cl	.	?	.	-76.5*	?
Cc1nn(-c2ccccc2)c(C)c1/C=N/NC(=O)c1cc(-c2ccc(Cl)s2)[nH]n1	9.2µM*	?	10.3µM*	-11.2	3.98µM*
